Measurements taken from the supplement of paper PMC11732987, “Enantioselective OTUD7B fragment discovery through chemoproteomics screening and high-throughput optimisation” (Communications Chemistry, 2025).

Molecular target: COPS5 (UniProt Q92905)
Test: log2 ratio of Biotin-Ahx-Ub-VS probe labelling (fragment/DMSO); higher = less target engagement (more negative = stronger competition), active = hit call of the paper (q ≤ 0.05, log2 ratio ≤ -1)
Details: compound concentration: 200 uM; treatment time: 3 h
Description: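 Competitive ABPP in HEK293T cell lysate. Lysates were treated with each chloroacetamide fragment at 200 µM for 3 h, then with Biotin-Ahx-Ub-VS (0.5 µM, 1 h), NeutrAvidin-enriched and analysed by diaPASEF LC-MS/MS. Protein LFQ was median-normalised; average log2 ratio is fragment/DMSO from an unpaired t-test (n=3 treated, n=44 DMSO). Hits: q ≤ 0.05, log2 ratio ≤ -1, unique peptides ≥ 2.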

Sequence of COPS5 (Q92905 whole entry, looked up, the tested form may be a part): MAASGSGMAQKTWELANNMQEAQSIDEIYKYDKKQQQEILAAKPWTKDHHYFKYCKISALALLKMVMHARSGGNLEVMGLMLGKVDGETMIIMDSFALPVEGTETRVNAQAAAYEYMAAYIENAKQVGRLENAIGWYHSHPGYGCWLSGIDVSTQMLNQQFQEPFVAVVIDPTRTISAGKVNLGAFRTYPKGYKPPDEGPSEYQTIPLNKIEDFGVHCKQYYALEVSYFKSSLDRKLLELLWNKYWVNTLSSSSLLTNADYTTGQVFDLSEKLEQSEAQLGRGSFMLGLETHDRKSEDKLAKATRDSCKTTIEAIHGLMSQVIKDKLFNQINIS

log2 ratio of Biotin-Ahx-Ub-VS probe labelling, inactive:
Cl.O=C(CCl)NCc1ccnc(Oc2ccccc2F)c1 0.031
NC(=O)C(Cc1ccccc1)NC(=O)CCl (stereo not given) 0.0263
Cl.O=C(CCl)N1CC(c2ccc(Br)cn2)C1 -0.0867
Cn1cc(CN(Cc2ccc(Cl)cc2)C(=O)CCl)cn1 -0.179
COc1ccc(CN(C)C(=O)CCl)cc1 -0.0998
C[C@@H](NC(=O)CCl)c1cccc(C#N)c1 -0.193
O=C(CCl)Nc1ccc(F)cc1F -0.115
Cl.O=C(CCl)N1CCn2ncc(O)c2C1 0.242
Cl.Cn1c(CNC(=O)CCl)nc2cccnc21 0.0916
O=C(CCl)N1CCC(c2noc3cc(F)ccc23)CC1 0.00234
Cc1ccc2nnc(CNC(=O)CCl)n2c1 -0.118
O=C(CCl)N1CCOC(CCc2ccccc2)C1 (stereo not given) -0.026
NS(=O)(=O)c1ccc(Cl)c(NC(=O)CCl)c1 0.226
CC1CN(c2ccc(NC(=O)CCl)cc2)CC(C)O1 (stereo not given) 0.159
O=C(O)C1Cc2ccccc2CN1C(=O)CCl (stereo not given) 0.15
Cc1ncsc1CCNC(=O)CCl 0.936
Cc1nc(CN2CCN(C(=O)CCl)CC2)cs1 -0.305
CC(=O)Nc1ccc(NC(=O)CCl)cc1 -0.0874
Cc1nc(CN2CCCN(C(=O)CCl)CC2)no1.Cl -0.0569
O=C(CCl)NCC(=O)N1CCCC1 -0.0202
Cc1nc(CC2CCN(C(=O)CCl)CC2)no1 0.22
O=C(CCl)N[C@H]1CCS(=O)(=O)c2ccccc21 -0.0992
O=C(CCl)N1CCC(C(=O)N2CCCCCC2)CC1 -0.0587
Cc1ccc(C)c(NC(=O)CCl)c1 -0.0407
O=C(CCl)NC1CCN(C(=O)C2CCCCC2)CC1 -0.188
O=C(CCl)Nc1cc2c(cc1Cl)OCCCO2 -0.0643
CC(O)CC1CCN(C(=O)CCl)CC1 (stereo not given) -0.25
CNC(=O)Cn1cc(NC(=O)CCl)cn1 0.0739
O=C(CCl)N1CCCCCC1c1ncon1 (stereo not given) 0.187
Cc1ccn2cc(CNC(=O)CCl)nc2c1.Cl 0.326
CC1CCc2onc(CNC(=O)CCl)c2C1 (stereo not given) 0.0922
O=C(CCl)N1CCC(C(=O)N2CCCC2)CC1 -0.223
COc1cc(Cl)c(C)cc1NC(=O)CCl -0.0677
Cl.O=C(CCl)NCCN1CCc2ccccc21 0.365
Cc1cccc(C)c1NC(=O)CCl 0.194
O=C(CCl)N1CCC(c2nc3ccccc3o2)CC1 -0.0083
Cl.Cn1nccc1C(NC(=O)CCl)c1ccccc1 (stereo not given) 0.313
O=C(CCl)NC1CCCCNC1=O (stereo not given) 0.0739
CN(CCC(O)c1ccc(Br)cc1)C(=O)CCl (stereo not given) -0.266
Cc1cc(C(=O)NC2CCN(C(=O)CCl)CC2)no1 0.0469
